Source: paper PMC5540273 (PLoS ONE, 2017)

What was measured:
Conditions in all cases: concentration: 1 μM,replicates: in singlicate; n = 1
MAPKAPK5 = tested on: MAPKAPK5
MARK1 = tested on: MARK1
MARK2 = tested on: MARK2
MARK3 = tested on: MARK3
MARK4 = tested on: MARK4
MAST1 = tested on: MAST1
MEK1 = tested on: T1, MEK1
T1 construct: gene MAP2K1

MEK2 = tested on: T2, MEK2
T2 construct: gene MAP2K2

MEK3 = tested on: T3, MEK3
T3 construct: gene MAP2K3

MEK4 = tested on: T4, MEK4
T4 construct: gene MAP2K4

MEK5 = tested on: T5, MEK5
T5 construct: gene MAP2K5

MEK6 = tested on: T6, MEK6
T6 construct: gene MAP2K6

MELK = tested on: MELK
MERTK = tested on: MERTK
MET = tested on: MET
MINK = tested on: T7, MINK
T7 construct: gene MINK1

MKK7 = tested on: MKK7
MKNK1 = tested on: MKNK1
MKNK2 = tested on: MKNK2
MLCK = tested on: T8, MLCK
T8 construct: gene MYLK3
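Also: KINOMEscan kinase panel screen.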

SMILES	%Inh (MAPKAPK5) [%]	%Inh (MARK1) [%]	%Inh (MARK2) [%]	%Inh (MARK3) [%]	%Inh (MARK4) [%]	%Inh (MAST1) [%]	%Inh (MEK1) [%]	%Inh (MEK2) [%]	%Inh (MEK3) [%]	%Inh (MEK4) [%]	%Inh (MEK5) [%]	%Inh (MEK6) [%]	%Inh (MELK) [%]	%Inh (MERTK) [%]	%Inh (MET) [%]	%Inh (MINK) [%]	%Inh (MKK7) [%]	%Inh (MKNK1) [%]	%Inh (MKNK2) [%]	%Inh (MLCK) [%]
CCOC(=O)N1CCC(n2cnc(-c3ccc(F)cc3)c2-c2ccnc(N)n2)CC1 [SB-219952]	13	15	17	0	28	2	3	27	45	18	29	1	0	21	16	54	11	19	49	0
O=C(Nc1n[nH]c2cc(-c3ccco3)ccc12)C1CC1 [SB-737447]	12	12	39	42	0	30	0	0	30	18	76	0	0	0	0	63	0	0	39	78
O=C(Nc1cccc(Oc2ccc3nccn3n2)c1)Nc1cccc(C(F)(F)F)c1	0	14	12	0	24	0	0	7	29	0	97	0	10	24	0	27	0	8	0	0
C[C@@H]1CCN(C(=O)N2CCCC2)C[C@@H]1N(C)c1ncnc2[nH]ccc12	8	0	50	46	5	0	18	0	29	13	38	20	13	0	0	30	0	0	58	0
CCn1c(-c2nonc2N)nc2cncc(CNC3CCNCC3)c21.Cl [SB-747651]	0	0	0	2	0	21	0	1	16	40	32	0	37	0	2	0	0	0	17	0
CC(C)c1nc(-c2cccc(NS(=O)(=O)c3ccccc3)c2)c(-c2ccnc(Nc3ccc4c(c3)CN(C)CC4)n2)s1 [GSK1649598]	0	31	0	14	3	0	52	77	17	99.5	99.1	26	65	42	23	95.1	1	0	81	0
COc1cc2nccc(Nc3ccc(Oc4ccccc4)cc3)c2cc1OC.Cl [GI261656]	0	0	0	0	0	3	96.9	92.5	0	11	99.9	0	3	12	0	0	0	0	27	0
Cc1n[nH]c2cc(Nc3ccnc(Nc4cccc(CN5CCOCC5)c4)n3)ccc12 [GW682569]	0	4	9	0	0	16	14	0	11	16	98.6	0	0	85	14	22	0	23	67	0
Cc1nnc(-c2ccc3occ(-c4ccc(S(C)=O)cc4)c3n2)o1 (stereo not drawn)	0	0	0	0	0	0	0	0	0	0	0	0	0	0	0	0	0	0	0	0
CC(=O)Nc1nc2cnc(Nc3cc(NC(=O)c4cccc(CC(C)(C)C#N)c4)ccc3C)nc2s1	14	8	3	0	8	53	6	6	0	25	46	0	8	31	7	3	0	0	41	0
O=C(Nc1ccccc1)c1cccc(Oc2ccc3nccn3n2)c1	4	0	6	0	10	0	0	6	13	0	9	0	11	0	0	6	0	7	6	1
FC(F)(F)c1cc(Br)cc(Nc2nccc(-c3cnn4ncccc34)n2)c1 [GW810578]	0	0	0	0	0	45	3	14	90.3	21	35	12	7	14	0	3	0	19	0	32
Cn1ccc2ncnc(Oc3ccc(NC(=O)Nc4ccnc(C(F)(F)F)c4)c(Cl)c3)c21	0	0	0	0	0	0	4	15	8	0	9	0	0	23	2	0	0	0	0	0
Cn1cc(-c2cccc3c(N)c(C(N)=O)nnc23)cn1	0	0	27	0	18	17	5	21	60	19	41	0	16	0	3	29	13	5	29	0
CN1CCN(CCNc2nc3cc(Oc4ccc(NC(=O)Nc5cc(C(F)(F)F)ccc5F)cc4)ccc3[nH]2)CC1.Cl.Cl [GW768504]	0	19	0	12	32	7	0	31	0	0	2	12	0	85	6	0	0	24	26	0
COc1cccc(OC)c1C(=O)Nc1cccc(-c2nn3ccccc3c2-c2ccnc(Nc3cccc(F)c3)n2)c1 [GSK361065]	8	17	8	7	14	9	28	41	30	0	93.2	3	0	50	34	0	0	0	0	2
O=c1[nH]cc(-c2ccc(O)cc2)c2sc(-c3ccncc3)cc12 [GSK1033723]	0	0	0	0	1	0	0	0	0	0	37	0	0	0	0	0	0	12	26	40
CN(c1ccc2c(c1)nc(NCc1ccc(F)cc1)n2C)c1ccnc(Nc2ccc(CS(C)(=O)=O)cc2)n1.Cl [GW813244]	0	0	0	0	8	19	14	37	27	40	97.9	11	13	77	45	9	4	0	0	0
CNC(=O)c1ccccc1Nc1nc(Nc2cccc(CS(C)(=O)=O)c2)ncc1C.O=CO [GSK1520489]	0	71	87	72	92.3	5	94.5	91.1	69	56	99.9	39	94.6	100	97.3	58	0	0	50	41
CC(=O)Nc1ccc(-c2cc3ncnc(SCC(=O)O)c3s2)cc1	0	0	17	0	2	0	0	0	6	18	17	20	0	0	0	25	0	0	0	40
NC(=O)Nc1sc(-c2ccc(F)cc2)cc1C(N)=O [GW789449]	0	0	8	0	1	46	30	40	83	24	89	21	12	10	12	60	0	8	0	0
